This passage reports inhibition results from PubChem BioAssay AID1259354 (Paczesny and Yang Labs, IUPUI and University of Michigan, 2018).

The campaign covered roughly 78,000 compounds. About 1,800 (2.3%) were called active. Another 27% or so got no clear call; they are omitted. Cut-off read from the data, not from the text of the source: active = inhibition above about 30%; inconclusive = mostly about 10% to 28%; inactive = weaker than that. The full list was thinned out, with actives kept by preference.

In general, inhibition refers to the percentage by which the read-out fell short of the control.

For the assay, the target named is Interleukin-1 receptor-like 1 (Homo sapiens) (UniProt Q01638). Briefly: blocks human ST2 binding to IL-33, primary screen, biochemical, AlphaLISA (AID 1259354). The note with it: AlphaLISA ST2-Fc/biotin-IL-33 interaction, 1 h; at 17 µM, active compounds read high. (In general: Bead proximity is the source of the signal in Alpha formats.)
Interleukin-1 receptor-like 1 (Homo sapiens), sequence (Q01638 whole entry, looked up): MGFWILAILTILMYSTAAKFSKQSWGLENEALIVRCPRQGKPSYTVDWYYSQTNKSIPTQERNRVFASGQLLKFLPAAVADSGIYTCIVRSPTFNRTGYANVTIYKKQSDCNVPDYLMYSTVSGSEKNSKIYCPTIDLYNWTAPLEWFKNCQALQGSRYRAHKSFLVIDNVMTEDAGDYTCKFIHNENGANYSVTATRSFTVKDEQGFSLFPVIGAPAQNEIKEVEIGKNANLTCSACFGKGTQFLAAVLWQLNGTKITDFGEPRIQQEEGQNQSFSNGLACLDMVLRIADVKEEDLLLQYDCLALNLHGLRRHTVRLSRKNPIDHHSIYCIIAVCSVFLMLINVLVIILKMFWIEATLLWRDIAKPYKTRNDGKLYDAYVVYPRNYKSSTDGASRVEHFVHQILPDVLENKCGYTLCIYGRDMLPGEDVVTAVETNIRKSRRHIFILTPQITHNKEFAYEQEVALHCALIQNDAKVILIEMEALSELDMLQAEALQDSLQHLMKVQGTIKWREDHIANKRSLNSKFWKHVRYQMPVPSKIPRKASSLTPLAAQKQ
For `Cc1ccc(N2NC(=O)/C(=C/c3ccc4c(c3)OCO4)C2=O)cc1Cl`, the inhibition entry is “inactive”. As for `OC(C#Cc1ccccc1)C#Cc1ccccc1`, the inhibition entry is “inactive”.

Take `COc1cc(OC)cc(C(=O)Nc2cc(N3CCCS3(=O)=O)ccc2OC)c1`: the inhibition entry was “inactive”.

Regarding `O=C(Nc1ccc([N+](=O)[O-])cc1Br)c1cncc(Br)c1`, the inhibition is 47% (active). To `Cc1ccc(-c2cc(N3CCN(S(=O)(=O)c4cc(C)c(C)cc4C)CC3)ncn2)cc1` belongs “inactive”; to `Fc1ccc(C=Nc2c(-c3ccco3)nc3ccccn23)cc1`, 49% (active); to `CCC(C(=O)NCc1ccccc1Cl)c1ccccc1` (stereo not given), “inactive”. To `CC1CCN(S(=O)(=O)c2ccc(Cl)c(S(=O)(=O)N3CCC(C)CC3)c2)CC1` belongs “inactive”; to `O=C(NC1CCCCC1)N1CCC(n2cc(-c3ccccn3)nn2)CC1`, “inactive”. As for `CN(C)CCCNc1c2c(c(C#N)c3nc4ccccc4n13)CCC2`, the inhibition is 51% (active). To `Cc1ccccc1CC1(C(=O)O)CCCN(c2cc(C3CC3)ncn2)C1` (stereo not given) belongs “inactive”. To `O=C(O)c1ccc(O)c(C=Nc2ccc3oc(-c4ccccc4)nc3c2)c1` belongs “inactive”; to `Cc1cc2oc(=O)cc(CN(C)C(C)c3ccon3)c2cc1C` (stereo not given), “inactive”; to `COCCn1ccnc1-c1[nH]cnc1-c1ccccc1`, “inactive”. To `O=C(Nc1cccc(OCc2cc(=O)n3cc(Cl)ccc3n2)c1)c1cccs1` belongs “inactive”; to `CCOC(=O)c1c(C)n(C)c2ccc(OC(=O)c3ccc(OC)cc3)cc12`, “inactive”; to `CS(=O)(=O)n1nnc2ccccc21`, “inactive”. Consider `COc1ccc(-c2csc(/C(C#N)=C\c3cccnc3)n2)cc1`, for which the inhibition was 31% (active). For `CCSc1nnc(NC(=O)Nc2ccc(Cl)cc2)s1` the value was “inactive”; for `CCC1=Nc2cc(C(=O)NCCN(CC)CC)ccc2Sc2ccc(C)cc21`, “inactive”; for `Cc1ccc2ncc(NC(=O)c3cccs3)c(=O)n2c1`, 83% (active). For `N#C/C(=C\c1cccc(F)c1)c1nc(-c2ccc3c(c2)OCO3)cs1` the value was “inactive”; for `Cc1ccc(N2C(=O)CC(Nc3ccc(N4CCOCC4)cc3)C2=O)c(Br)c1` (stereo not given), 56% (active); for `CC1CN(C2CC(=O)N(c3ccc(Br)cc3Br)C2=O)CC(C)O1` (stereo not given), “inactive”. `Cc1cccc(NC(=O)c2ccc([N+](=O)[O-])o2)c1`: the inhibition was 42% (active). For `COc1ccc(Br)cc1C(=O)Nc1cccc(Cl)c1` the value was “inactive”; for `COc1cccc(C(=O)Nc2sc3c(c2C(N)=O)CCCCCC3)c1`, “inactive”. As to `COc1ccc(C2=NN(C(C)=O)C(c3cc(OC)ccc3OC)C2)cc1` (stereo not given), the inhibition entry is “inactive”. Turning to `CCOCCCNC(=O)c1oc2ccc(S(=O)(=O)N3CCC(C)CC3)cc2c1C`, the inhibition result is “inactive”. In the case of `COc1ccc(Nc2nc(Nc3ccc(OC)cc3)nc(N3CCNCC3)n2)cc1`, the inhibition is 31% (active).
